Laboratory results published in PubChem BioAssay AID1159580 (chemical genetic matrix, 2015).
Screen size: about 5,500 compounds; about 2,000 (36%) were called active. Inconclusive results (about 18%) are left out. Some of the results follow. Unmarked numbers belong to inactive results. No stated cut-off is given here; in the data, active means normalized growth mostly below about 0.91 (no sharp cut-off); inconclusive means no clear call, values can overlap the other calls; inactive means mostly above about 0.92.

Assay: chemical genetic growth profiling, strain panel (AID 1159580);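 further: tested at 20 µM; growth read once vehicle control cultures reached saturation at 30 °C; 1 = growth at the plate median or of vehicle wells; lower values mean less growth of the strain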
Settings: S. cerevisiae deletion strains, growth OD
[1] = locus YAR019C, strain CDC15, hits give low values
[2] = locus YBL105C, strain PKC1, hits give low values
[3] = locus YBR135W, strain CKS1, hits give low values
[4] = locus YBR136W, strain MEC1, hits give low values
[5] = locus YBR160W, strain CDC28, hits give low values
[6] = locus YDL017W, strain CDC7, hits give low values
[7] = locus YDL028C, strain MPS1, hits give low values
[8] = locus YDL101C, strain DUN1, hits give low values
[9] = locus YDL108W, strain KIN28, hits give low values
[10] = locus YDL214C, strain PRR2, hits give low values
[11] = locus YDR052C, strain DBF4, hits give low values
[12] = locus YDR054C, strain cdc34, hits give low values
[13] = locus YDR226W, strain ADK1, hits give low values
[14] = locus YDR477W, strain SNF1, hits give low values
[15] = locus YER123W, strain YCK3, hits give low values
[16] = locus YER133W, strain GLC7, hits give low values
[17] = locus YFL009W, strain cdc4, hits give low values
[18] = locus YFL029C, strain CAK1, hits give low values
[19] = locus YFR003C, strain YPI1, hits give low values
[20] = locus YFR019W, strain FAB1, hits give low values
[21] = locus YFR028C, strain CDC14, hits give low values
[22] = locus YGR040W, strain KSS1, hits give low values
[23] = locus YGR052W, strain FMP48, hits give low values
[24] = locus YGR092W, strain DBF2, hits give low values
[25] = locus YHR079C, strain IRE1, hits give low values
[26] = locus YHR082C, strain KSP1, hits give low values
[27] = locus YHR205W, strain SCH9, hits give low values
[28] = locus YIL147C, strain SLN1, hits give low values
[29] = locus YJL095W, strain BCK1, hits give low values
[30] = locus YJL157C, strain FAR1, hits give low values
[31] = locus YJR016C, strain ILV3, hits give low values
[32] = locus YJR066W, strain TOR1 (second series), hits give low values
[33] = locus YJR066W, strain TOR1, hits give low values
[34] = locus YKL048C, strain ELM1, hits give low values
[35] = locus YKL067W, strain YNK1, hits give low values
[36] = locus YKL101W, strain HSL1, hits give low values
[37] = locus YKL193C, strain SDS22, hits give low values
[38] = locus YKL203C, strain TOR2, hits give low values
[39] = locus YLR113W, strain HOG1, hits give low values
[40] = locus YLR133W, strain CKI1, hits give low values
[41] = locus YLR403W, strain SFP1, hits give low values
[42] = locus YML070W, strain DAK1, hits give low values
[43] = locus YMR001C, strain CDC5, hits give low values
[44] = locus YMR205C, strain PFK2 (second series), hits give low values
[45] = locus YMR277W, strain FCP1, hits give low values
[46] = locus YNL006W, strain LST8, hits give low values
[47] = locus YNL020C, strain ARK1, hits give low values
[48] = locus YNL161W, strain CBK1, hits give low values
[49] = locus YNL183C, strain NPR1, hits give low values
[50] = locus YNL207W, strain RIO2, hits give low values
[51] = locus YNL222W, strain SSU72, hits give low values
[52] = locus YNL307C, strain MCK1 (second series), hits give low values
[53] = locus YOL078W, strain AVO1, hits give low values
[54] = locus YOL136C, strain PFK27, hits give low values
[55] = locus YOR061W, strain CKA2, hits give low values
[56] = locus YOR119C, strain RIO1, hits give low values
[57] = locus YOR231W, strain MKK1, hits give low values
[58] = locus YOR329C, strain SCD5, hits give low values
[59] = locus YPL031C, strain PHO85, hits give low values
[60] = locus YPL153C, strain RAD53, hits give low values
[61] = locus YPL204W, strain HRR25, hits give low values
[62] = locus YPL209C, strain IPL1, hits give low values
[63] = locus YPL256C, strain CLN2, hits give low values
[64] = locus YPR025C, strain CCL1, hits give low values
[65] = locus YPR111W, strain DBF20, hits give low values
[66] = strain NNK1, hits give low values
[67] = strain TSCII, hits give low values

O=C(CSC1=NNC(c2ccccn2)S1)Nc1ccccc1 (stereo not drawn)
normalized growth [1]: 1 | normalized growth [2]: 0.998 | normalized growth [3]: 0.994 | normalized growth [4]: 1 | normalized growth [5]: 1 | normalized growth [6]: 1.01 | normalized growth [7]: 0.998 | normalized growth [8]: 0.997 | normalized growth [9]: 1 | normalized growth (locus YDL132W, strain cdc53, hits give low values): 0.995 | normalized growth [10]: 0.984 | normalized growth [11]: 0.994 | normalized growth [12]: 1 | normalized growth [13]: 1 | normalized growth [14]: 0.971 | normalized growth [15]: 0.951 | normalized growth [16]: 0.962 | normalized growth [17]: 1 | normalized growth [18]: 0.998 | normalized growth [19]: 1.01 | normalized growth [20]: 0.966 | normalized growth [21]: 1 | normalized growth [22]: 0.976 | normalized growth [23]: 1.08 | normalized growth [24]: 0.929 | normalized growth [25]: 1.08 | normalized growth [26]: 1.27 | normalized growth [27]: 0.97 | normalized growth [28]: 1 | normalized growth [29]: 1.08 | normalized growth (locus YJL128C, strain PBS2, hits give low values): 0.976 | normalized growth [30]: 0.934 | normalized growth [31]: 1 | normalized growth [32]: 0.942 | normalized growth [33]: 1.27 | normalized growth [34]: 0.949 | normalized growth [35]: 0.987 | normalized growth [36]: 0.981 | normalized growth [37]: 0.997 | normalized growth [38]: 1.03 | normalized growth [39]: 1.06 | normalized growth [40]: 0.933 | normalized growth [41]: 0.92 | normalized growth [42]: 0.966 | normalized growth [43]: 1 | normalized growth [44]: 0.955 | normalized growth [45]: 1 | normalized growth [46]: 1.02 | normalized growth [47]: 0.936 | normalized growth [48]: 0.999 | normalized growth [49]: 1.01 | normalized growth [50]: 0.995 | normalized growth [51]: 1 | normalized growth [52]: 0.949 | normalized growth [53]: 0.995 | normalized growth [54]: 0.967 | normalized growth [55]: 0.96 | normalized growth [56]: 0.973 | normalized growth [57]: 1.11 | normalized growth [58]: 1 | normalized growth [59]: 0.973 | normalized growth [60]: 0.955 | normalized growth [61]: 0.923 | normalized growth [62]: 1 | normalized growth [63]: 1.03 | normalized growth [64]: 0.999 | normalized growth (locus YPR106W, strain ISR1, hits give low values): 1.01 | normalized growth [65]: 1.01 | normalized growth [66]: 0.995 | normalized growth [67]: 0.996

C#CCSC1=NNC(c2ccccn2)S1 (stereo not drawn)
normalized growth [1]: 0.583 (active) | normalized growth [2]: 0.945 | normalized growth [3]: 0.928 | normalized growth [4]: 0.924 | normalized growth [5]: 0.932 | normalized growth [6]: 0.947 | normalized growth [7]: 0.917 | normalized growth [8]: 0.45 (active) | normalized growth [9]: 0.932 | normalized growth [10]: 0.163 (active) | normalized growth [11]: 0.94 | normalized growth [12]: 0.531 (active) | normalized growth [13]: 0.975 | normalized growth [14]: 0.136 (active) | normalized growth [15]: 0.125 (active) | normalized growth [16]: 0.162 (active) | normalized growth [17]: 0.573 (active) | normalized growth [18]: 0.517 (active) | normalized growth [19]: 0.957 | normalized growth [20]: 0.111 (active) | normalized growth [21]: 0.763 (active) | normalized growth [22]: 0.176 (active) | normalized growth [23]: 0.175 (active) | normalized growth [24]: 0.119 (active) | normalized growth (locus YHR030C, strain SLT2, hits give low values): 0.135 (active) | normalized growth [25]: 0.122 (active) | normalized growth [26]: 0.21 (active) | normalized growth [27]: 0.123 (active) | normalized growth [28]: 0.932 | normalized growth [29]: 0.129 (active) | normalized growth [30]: 0.119 (active) | normalized growth [31]: 0.596 (active) | normalized growth [32]: 0.124 (active) | normalized growth [33]: 0.172 (active) | normalized growth [34]: 0.262 (active) | normalized growth [35]: 0.137 (active) | normalized growth [36]: 0.173 (active) | normalized growth [37]: 0.618 (active) | normalized growth [38]: 0.153 (active) | normalized growth [39]: 0.225 (active) | normalized growth [40]: 0.152 (active) | normalized growth [41]: 0.045 (active) | normalized growth [42]: 0.12 (active) | normalized growth [43]: 0.821 (active) | normalized growth [44]: 0.167 (active) | normalized growth [45]: 0.481 (active) | normalized growth [46]: 0.892 (active) | normalized growth [47]: 0.137 (active) | normalized growth [48]: 0.738 (active) | normalized growth [49]: 0.171 (active) | normalized growth [50]: 0.811 (active) | normalized growth [51]: 0.635 (active) | normalized growth [52]: 0.151 (active) | normalized growth [53]: 0.527 (active) | normalized growth [54]: 0.13 (active) | normalized growth [55]: 0.183 (active) | normalized growth [56]: 0.139 (active) | normalized growth [57]: 0.149 (active) | normalized growth [58]: 0.855 (active) | normalized growth [59]: 0.162 (active) | normalized growth [60]: 0.126 (active) | normalized growth [61]: 0.141 (active) | normalized growth [62]: 0.951 | normalized growth [63]: 0.149 (active) | normalized growth [64]: 0.931 | normalized growth [65]: 0.928 | normalized growth [66]: 0.408 (active) | normalized growth [67]: 0.541 (active)
